From PubChem BioAssay (Tox21)
Records with an inconclusive call do not appear. The source made the active and inactive calls. Calls follow the shape of the dose curve; as a rule, active = well fitted activation curve with a large enough effect in the repeat runs; inconclusive = weak or mixed curves; inactive = no such curve, though single readings can be large or run the other way.

The compounds below were run against Aryl hydrocarbon receptor (Homo sapiens) (UniProt P35869) (assay: qHTS assay to identify small molecule that activate the aryl hydrocarbon receptor (AhR) signaling pathway (AID 743085; also: nearly all actives have a fitted effect of over 15% in size;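 as to activation: HG2L7.5c1 human HepG2 liver cells with stably integrated DRE-driven firefly reporter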)). Settings: HepG2 AhR-luc (HG2L7.5c1), luciferase, 24 h; series mostly up to 70.3 µM; activation: at the top concentration.
Text: U.S. Tox21 Program National Center for Advancing Translational Sciences [NCATS] NIH Chemical Genomics Center [NCGC] U.S. Environmental Protection Agency [EPA] National Institutes of Environmental Health Sciences [NIEHS] National Toxicology Program [NTP] U.S. Food and Drug Administration [FDA] Tox21 Assay overview: The Aryl hydrocarbon Receptor (AhR), a member of the family of basic helix-loop-helix transcription factors, is crucial to adaptive responses to environmental changes. AhR mediates cellular responses to environmental pollutants such as aromatic hydrocarbons through induction of phase I and II enzymes but also interacts with other nuclear receptor signaling pathways. A cell based HepG2-AhR-luc assay (HG2L7.5c1 cell line, developed by Dr. Michael S. Denison, University of California at Davis, was used to assess the activation of AhR. HepG2 (human hepatocellular carcinoma) cells were stably transfected with an Ah receptor-responsive firefly luciferase reporter gene plasmid containing 20 dioxin responsive elements and luciferase reporter gene. Increased luciferase activity can be used to identify the compounds that induce AhR activation.
Tox21 Assay Protocol Summary: 4000 cells in 5 uL/well were dispensed into white wall/solid bottom 1536-well plates using a Multidrop Combi (Thermo Fisher Scientific Inc., Waltham, MA) dispenser. After the assay plates were incubated at 37C for 5 h, 23 nL of compound or DMSO vehicle was transferred to the assay plates by a pintool station (Kalypsys, San Diego, CA). The plates were incubated at 37C for 24 hr. After 1 ul/well of CellTiter-Fluor reagent (Promega, Madison, WI) was added into the assay plates using a Flying Reagent Dispenser (FRD) (Aurora Discovery, CA), the assay plates were incubated at 37C for 30 min. The fluorescence intensity in the plates was measured using a ViewLux plate reader (PerkinElmer, Shelton, CT), followed by the addition of 4 uL of ONE-Glo Luciferase Assay reagent (Promega) using an FRD (Aurora Discovery). After the assay plates were incubated at room temperature for 30 min, luminescence intensity was measured using a ViewLux plate reader (Perkin Elmer).
% is scaled to controls: 0 for no effect and ±100 for the full control effect; potency is read from the fitted curve at half-maximal effect.

Aryl hydrocarbon receptor (Homo sapiens), sequence (P35869 whole entry, looked up): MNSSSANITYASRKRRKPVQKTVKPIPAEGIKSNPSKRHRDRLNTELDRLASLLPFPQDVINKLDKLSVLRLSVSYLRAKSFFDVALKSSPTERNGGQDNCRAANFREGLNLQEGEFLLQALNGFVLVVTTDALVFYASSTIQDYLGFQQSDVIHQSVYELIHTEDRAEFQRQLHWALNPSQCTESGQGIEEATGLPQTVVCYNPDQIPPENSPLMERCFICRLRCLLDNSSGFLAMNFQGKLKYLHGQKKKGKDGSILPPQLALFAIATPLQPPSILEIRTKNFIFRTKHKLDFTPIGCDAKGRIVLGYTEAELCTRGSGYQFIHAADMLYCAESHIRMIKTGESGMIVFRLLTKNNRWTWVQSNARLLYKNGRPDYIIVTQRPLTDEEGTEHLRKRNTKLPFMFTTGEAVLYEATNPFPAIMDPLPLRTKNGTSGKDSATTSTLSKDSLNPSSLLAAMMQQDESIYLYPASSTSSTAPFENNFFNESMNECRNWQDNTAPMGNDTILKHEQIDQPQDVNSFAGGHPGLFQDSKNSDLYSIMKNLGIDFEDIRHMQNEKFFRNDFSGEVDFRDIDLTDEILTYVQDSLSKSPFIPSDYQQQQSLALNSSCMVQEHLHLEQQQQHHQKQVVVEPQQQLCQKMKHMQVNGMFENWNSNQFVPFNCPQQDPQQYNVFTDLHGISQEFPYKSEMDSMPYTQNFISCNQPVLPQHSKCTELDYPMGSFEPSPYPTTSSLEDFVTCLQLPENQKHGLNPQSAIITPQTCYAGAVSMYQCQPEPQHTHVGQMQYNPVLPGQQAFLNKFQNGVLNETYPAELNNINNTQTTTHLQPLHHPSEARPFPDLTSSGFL

Structure (SMILES)	activation	Potency
O=C(c1ccccc1)c1ccc(O)cc1	2.01% [at 95 µM] (inactive)	–
CCCCCCC(O)CCOC(C)=O (stereo not given)	-0.348% [at 260 µM] (inactive)	–
CC(=O)OCCC1CCCCC1	-0.124% (inactive)	–
CC(C)CC(O)CC(C)C	0.101% (inactive)	–
O=C(O)CNC(=O)c1ccccc1I	2% (inactive)	–
O=C(NS(=O)(=O)/C=C/c1ccccc1)c1ccc(F)cc1Cl	2.66% (inactive)	–
CC(=O)OCCC(C)CC(C)(C)C (stereo not given)	-0.288% (inactive)	–
O=C(O)CCC(=O)c1ccc(-c2ccccc2)cc1	5.22% [at 32.5 µM] (inactive)	–
C[C@H](CS)C(=O)N1CCC[C@H]1C(=O)O	-1.65% (inactive)	–
CC(C(=O)O)c1ccc(C(=O)c2cccs2)cc1 (stereo not given)	-0.645% [at 32.5 µM] (inactive)	–
CC1CCCC(=O)C1=O (stereo not given)	-0.527% (inactive)	–
Cc1cccc(C)c1NC(=O)c1cc(S(N)(=O)=O)c(Cl)cc1O	-3.38% (inactive)	–
CO[C@@H]1[C@@H](OC)[C@H](C)[C@@](O)(CC(=O)O)O[C@H]1[C@H](C)[C@H]1O[C@@]2(CC[C@@](C)([C@H]3CC[C@@](C)([C@@H]4O[C@@H]([C@H]5O[C@](C)(O)[C@H](C)C[C@@H]5C)C[C@@H]4OC4C[C@H](OC)[C@@H](OC)[C@H](C)O4)O3)O2)C[C@H](O)[C@H]1C (stereo not given in full)	-0.997% (inactive)	–
Cc1ccc(N(CCO)CCO)cc1	14% (inactive)	–
COC(CC(C)CCCC(C)(C)O)OC (stereo not given)	0.508% (inactive)	–
O=C1NC(=O)c2cccc3cccc1c23	–	21.7 µM (active)
CC(C)(C)C(O)/C=C/c1ccc2c(c1)OCO2 (stereo not given)	–	11.9 µM (active)
CCCCCCC(CO)CCCC (stereo not given)	-1.05% (inactive)	–
COc1ccc(C(=O)NCc2ccc(OCCN(C)C)cc2)cc1OC	-2.51% (inactive)	–
CC(=O)OCC(=O)[C@@]1(OC(C)=O)[C@@H](C)C[C@H]2[C@@H]3C[C@H](F)C4=CC(=O)C=C[C@]4(C)[C@@]3(F)[C@@H](O)C[C@@]21C	3.67% (inactive)	–

Structure (SMILES)	activation	Potency
Cc1c(C2(c3cc(Br)c(O)c(Br)c3C)OS(=O)(=O)c3ccccc32)cc(Br)c(O)c1Br	-4.73% (inactive)	–
CCOCCC(=O)OCC	0.596% [at 95 µM] (inactive)	–
CNc1c2c(nn1C)CCCC2	-0.66% (inactive)	–
COc1ccc(C)cc1	-0.222% (inactive)	–
COc1ccc(-c2cc(C(F)F)nn2-c2ccc(S(N)(=O)=O)cc2)cc1F	1.32% (inactive)	–
Cc1cn([C@H]2C[C@H](F)[C@@H](CO)O2)c(=O)[nH]c1=O	-0.247% (inactive)	–
O=C(O)CO	-0.273% (inactive)	–
CCN(Cc1cccc(S(=O)(=O)O)c1)c1ccc(C(=C2C=CC(=[N+](CC)Cc3cccc(S(=O)(=O)O)c3)C=C2)c2ccccc2S(=O)(=O)[O-])cc1	-8.17% (inactive)	–
C/C(C=O)=C\c1ccccc1	9.83% (inactive)	–
CCCCC(CC)COS(=O)(=O)O (stereo not given)	–	inactive
Nc1ccc(N=Nc2ccc(N)cc2)cc1	5.51% (inactive)	–
CCCCOC(=O)CCCCC(=O)OCCCC	5.03% (inactive)	–
CC1=C2[C@@H]([C@H](C)CC[C@H]2/C=C(\C)C(=O)O)[C@H](O)C1	0.422% (inactive)	–
CC1C(C)(C)C2=C(C(=O)CCC2)C1(C)C (stereo not given)	-0.472% (inactive)	–
CCCCCc1ccco1	4.47% (inactive)	–
Cc1ccc2nc(N)[nH]c(=O)c2c1Sc1ccncc1	–	13.3 µM (active)
CC(=O)OCC(C)C	-2.34% (inactive)	–
O=NN(CCCl)C(=O)NCCCl	-0.92% (inactive)	–
CCCCCCCCCCCC(=O)OCC(O)CO (stereo not given)	–	inactive
CCN(CC)CCOC(=O)C(c1ccccc1)c1ccccc1	-1.23% (inactive)	–
